Assay results published in PubChem BioAssay (NCATS).
Where “and” joins values, the source holds several entries; their conditions need not be identical. Equal entries are not always repeated. Inconclusive results are not listed. The source holds several records for some structures; these can differ, active in one and inactive in another. Calls of active or inactive are those of the source. Unless noted, calls follow the shape of the dose curve; as a rule, active = well fitted curve in the direction sought with a large enough effect; inconclusive = small, poorly fitted or top-dose-only effect, or another doubt; inactive = no such curve, though single readings can be large; an effect the other way counts as inactive or inconclusive.

Assays:
[1] = High-throughput drug toxicity screening in the BPDCN cell line Cal-1 (AID 1224825; call rule not given here); details: Cal-1 BPDCN cell viability, qHTS; at 45.8 µM (top of the series) unless noted
Method in brief: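 Viability of the BPDCN line Cal-1 is measured as ATP-based luminescence (CellTiter-Glo) following 48 h incubation with compounds. Percent activity uses DMSO-treated wells as 100% and 9.2 uM bortezomib as 0%.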

[2] = qHTS assay for measurement of the activity of small molecule inhibitors on Zika virus induced Caspase-3 activity in human iPSC derived neural progenitor cells (hNPCs) (AID 1224857); also: nearly all actives have a fitted effect of over 65% in size; also: potency is read from the fitted curve at half-maximal effect
Method in brief: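 Values are percent inhibition of virus-induced caspase-3/7 signal, scaled between uninfected cells and ZIKV-infected cells. Infection used 2 FFU/cell for 6 h after 1 h compound exposure.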

[3] = qHTS assay for measurement of the activity of small molecule inhibitors on Zika virus induced Caspase-3 activity in human astrocytoma cells (AID 1224859)
Method in brief: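 Compound added 1 h pre-infection; ZIKV 2 FFU/cell on SNB-19 cells, 6 h, 37 C/5% CO2. Caspase-Glo 3/7 luminescence; values as % inhibition of ZIKV-induced caspase activity.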

[4] = qHTS Screen of the MIPE 4.0 Collection Against Ewings Sarcoma (RDES) (AID 1259252); also: nearly all actives have a fitted effect of over 35% in size; also: potency is read from the fitted curve at half-maximal effect
Method in brief: (§1)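 Compound titrations go onto adherent log-phase cells 4 h after seeding, incubate 48 h at 37C, then CellTiter-Glo luminescence reports viability relative to DMSO and cell-free controls.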

[5] = qHTS Screen of the MIPE 4.0 Collection Against Ewings Sarcoma (TC71) (AID 1259253); also: nearly all actives have a fitted effect of over 40% in size; also: potency is read from the fitted curve at half-maximal effect
Method in brief: as §1

[6] = qHTS Screen of the MIPE 4.0 Collection Against Ewings Sarcoma (EW8) (AID 1259255); also: nearly all actives have a fitted effect of over 35% in size; also: potency is read from the fitted curve at half-maximal effect
Method in brief: as §1

[7] = qHTS Screen of the MIPE 4.0 Collection Against Ewings Sarcoma (TC32) (AID 1259256); also: nearly all actives have a fitted effect of over 45% in size; also: potency is read from the fitted curve at half-maximal effect
Method in brief: as §1

[8] = qHTS assay to identify small molecule inhibitors of chordoma cells - UCH-1 (AID 1259355); also: nearly all actives have a fitted effect of over 55% in size
Method in brief: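 A 48hr growth-inhibition format: each drug tested at 15 concentrations together with added auranofin, camptothecin, doxorubicin, rubitecan and topotecan, with cell viability quantified as CellTiter-Glo luminescence.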

[9] = qHTS assay to identify small molecule inhibitors of chordoma cells - UCH-2 (AID 1259356)
[10] = P-glycoprotein substrates identified in KB-8-5-11 adenocarcinoma cell line, qHTS therapeutic library screen (AID 1346987); also: nearly all actives have a fitted effect of over 65% in size
Method in brief: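 Luminescence from CellTiter-Glo, read 5 min after addition, quantified survival of KB-8-5-11 (P-gp-overexpressing) cells exposed to compounds for 72 h. AC50 was derived from concentration-response curves.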

[11] = Natriuretic polypeptide receptor (hNpr1) antagonism - Pilot counterscreen GloSensor control cell line (AID 1347045; calls by dose curve)
Method in brief: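 Cells were first seeded and incubated overnight at 37C, then loaded with 2% GloSensor substrate for 2 h. Compounds were added for 30 min at room temperature, followed by a baseline read, 50 uM SNP and a final read after 20 min.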

[12] = Identifying Small Molecule Inhibitors of Pancreatic Cancer Stem Cells (SN12C, Adherent) (AID 1259358);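 also: cell survival measured after 48 h of compound exposure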
Method in brief: (§2)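 Viability is scored by CellTiter-Glo luminescence 48 h after dosing, expressed as percent activity against vehicle and no-cell references. Spheroid formats rely on cells cultured 14 days in stem cell media beforehand.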

[13] = Identifying Small Molecule Inhibitors of Pancreatic Cancer Stem Cells (SN12C, Spheroid) (AID 1259360); details: Potency: SN12C spheroid viability; also: potency is read from the fitted curve at half-maximal effect
Method in brief: (§3)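 Spheroids grown 14 days in stem cell media on hydrogel-coated nonadherent plates; 2D lines seeded directly. Compounds added after 4 h attachment, 48 h at 37C, 5% CO2; CellTiter-Glo luminescence normalized to DMSO (no inhibition) and no-cell wells (full inhibition).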

[14] = Identifying Small Molecule Inhibitors of Pancreatic Cancer Stem Cells (A278, Adherent) (AID 1259361); also: nearly all actives have a fitted effect of over 35% in size
Method in brief: as §2

[15] = Identifying Small Molecule Inhibitors of Pancreatic Cancer Stem Cells (Panc1, Adherent) (AID 1259362); details: Potency: viability; also: potency is read from the fitted curve at half-maximal effect;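 as to viability, % of control: compound exposure lasted 48 h before the viability read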
Method in brief: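 Endpoint: ATP-based luminescence, 48 h drug exposure. Bortezomib at 9.2 uM final as full-kill control; DMSO vehicle as negative control; activity normalized between vehicle and cell-free wells.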

[16] = P-glycoprotein substrates identified in KB-3-1 adenocarcinoma cell line, qHTS therapeutic library screen (AID 1346986); also: nearly all actives have a fitted effect of over 60% in size
Method in brief: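 72 h cell-killing screen, 500 cells/well, CellTiter-Glo luminescence. Paired lines KB-3-1/KB-8-5-11; P-gp dependence checked by tariquidar co-treatment and HEK-293 MDR-19 versus empty-vector cells.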

[17] = High-throughput drug toxicity screening in the BPDCN cell line Gen2.2 (AID 1224824; call rule not given here;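 also: cells exposed to compounds for 48 h before reading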); details: Gen2.2 BPDCN cells; at 45.8 µM (top of the series) unless noted
Method in brief: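 CellTiter-Glo luminescence read after 48 h compound exposure at 37 C defines viability; percent activity set with DMSO as 100% and bortezomib (9.2 uM final) as 0%. 500 exponentially growing cells per well, RPMI plus 10% FBS.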

[18] = Identifying Small Molecule Inhibitors of Pancreatic Cancer Stem Cells (A2780, Spheroid) (AID 1259357); details: Potency: A2780 spheroid viability;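 also: spheroids pre-formed over 14 days in stem cell medium on hydrogel; compound exposure lasted 48 h before the ATP luminescence read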
Method in brief: as §3

CC(C)NCC(O)COc1ccc(COCCOC(C)C)cc1 (stereo unspecified)
inactive: Potency [2] | Potency [3] | Potency [4] | Potency [5] | Potency [6] | Potency [7] | Potency [8] | outcome [9] | Potency [10] | outcome [11]
113%: viability (% of control) [1]

Fc1ccc(Cl)cc1-c1nc(Nc2ccncc2)c2nccnc2n1
inactive: Potency [2] | Potency [3] | Potency [4] | Potency [12] | Potency [13] | IC50 (viability decrease) [14] | Potency [15] | Potency [16] | Potency [10]
active: Potency [7] 1.32 µM
85.1%: viability (% of control) [1]

C1COC(NC(C2CC2)C2CC2)=N1
inactive: Potency [2] | Potency [3] | Potency [4] | Potency [5] | Potency [6] | Potency [7] | Potency [8] | outcome [9] | Potency [16] | Potency [10] | outcome [11]

NNCCc1ccccc1
10.4%: viability (% of control) [1]
active: Potency [4] 8.33 µM | Potency [5] 20.9 µM | Potency [6] 9.35 µM | Potency [7] 11.8 µM
inactive: Potency [3] | Potency [8] | outcome [9] | Potency [10]
inactive and 26.4 µM (active): Potency [2]

COCC(=O)NCC=Cc1ccc2ncnc(Nc3ccc(Oc4ccc(C)nc4)c(C)c3)c2c1
active: Potency [4] 20.9 µM | IC50 (viability decrease) [14] 20.9 µM
inactive: Potency [2] | Potency [3]
222%: cell viability, % of control (lower = more cytotoxic) [17]

Cc1ccccc1C(OCCN(C)C)c1ccccc1 (stereo unspecified)
inactive: Potency [2] | Potency [3] | Potency [4] | Potency [5] | Potency [6] | Potency [7] | Potency [8] | outcome [9] | Potency [16] | Potency [10] | outcome [11]

CC1(C)CNc2cc(NC(=O)c3cccnc3NCc3ccncc3)ccc21
active: Potency [4] 1.05 µM | Potency [5] 2.35 µM | Potency [6] 23.5 µM | Potency [7] 5.26 µM
inactive: Potency [2] | Potency [3] | Potency [12] | Potency [13] | Potency [10]
69.9%: viability (% of control) [1]

Cc1n[nH]c(C)c1Cc1sc2c(c1C(=O)N1C[C@H](O)CO1)c(=O)n(C)c(=O)n2CC(C)C
active: Potency [5] 0.166 µM | Potency [7] 0.105 µM
96.6%: viability (% of control) [1]
inactive: Potency [2] | Potency [3] | Potency [4] | Potency [6] | Potency [18] | Potency [12] | Potency [13] | Potency [16] | Potency [10]

Cc1cc(-c2nnc3n2CCCCC3)c(C)n1-c1ccc(F)cc1
inactive: Potency [13]

COc1ccccc1-c1cccc(-c2c(O)c3cc(C#N)c(Cl)cc3[nH]c2=O)c1
active: Potency [6] 30.3 µM | Potency [15] 1.18 µM
inactive: Potency [2] | Potency [3] | Potency [4] | Potency [7] | Potency [12] | Potency [10]

CCN(CCCO)CCCOc1ccc2c(Nc3cc(CC(=O)Nc4cccc(F)c4)[nH]n3)ncnc2c1
inactive: Potency [12] | Potency [13]

COc1ccc(-c2oc3cc(OC)ccc3c2C(=O)c2ccc(C#N)cc2)cc1
19.6%: viability (% of control) [1]
inactive: Potency [2] | Potency [3] | Potency [4] | Potency [6] | Potency [7] | Potency [12] | Potency [13] | Potency [16] | Potency [10]

C/C(=C\C(=O)Nc1ccccc1C(=O)O)c1ccc2ccccc2c1
inactive: Potency [13] | Potency [15] | Potency [10]

OCCC#Cc1nc(-c2ccc(F)cc2)c(-c2ccncc2)n1CCCc1ccccc1
inactive: Potency [2] | Potency [3]
active: Potency [13] 20.9 µM

Cc1ccccc1C(C(=O)NC1CCCC1)N(C(=O)Cn1cnc2ccccc21)c1cccc(F)c1 (stereo unspecified)
102%: viability (% of control) [1]
inactive: Potency [2] | Potency [3] | Potency [12] | Potency [13]

N=c1nc(N2CCCCC2)cc(N)n1O
106%: viability (% of control) [1]
inactive: Potency [2] | Potency [3] | Potency [4] | Potency [6] | Potency [7] | Potency [8] | outcome [9]

C[C@]12CCC(=O)C=C1CC[C@@H]1[C@@H]2[C@@H](O)C[C@@]2(C)[C@H]1CC[C@]2(O)C(=O)CO
inactive: Potency [2] | Potency [3] | Potency [18] | Potency [13] | Potency [15]
